Data as given in PubChem BioAssay (NCATS).
Results filed as inconclusive are left out. Active and inactive are the calls of the source. Calls follow the shape of the dose curve; as a rule, active = well fitted curve in the direction sought with a large enough effect; inconclusive = small, poorly fitted or top-dose-only effect, or another doubt; inactive = no such curve, though single readings can be large; an effect the other way counts as inactive or inconclusive.

Columns and labels:
[1] = target: Glutathione peroxidase 1 (Homo sapiens) (UniProt P07203); test: Primary qHTS Assay for Inhibitors of Recombinant Selenoprotein Glutathione Peroxidase 1 (GPX1) (AID 1845191); also: nearly all actives have a fitted effect of over 65% in size
How it was run: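 GR-coupled readout: NADPH consumption tracked by fluorescence, ex 340/em 450 nm, at t=0 and after 15 min at RT. Final mix 10 nM GPX1, 1 mM GSH, 0.5 mM CHP, 0.5 mM NADPH, 100 nM GR, 0.01% BSA, following 30 min enzyme–compound preincubation.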

[2] = target: Phospholipid hydroperoxide glutathione peroxidase GPX4 (Homo sapiens) (UniProt P36969); test: Primary qHTS Assay for Inhibitors of Recombinant Selenoprotein Glutathione Peroxidase 4 (GPX4) (AID 1845192); also: nearly all actives have a fitted effect of over 65% in size
How it was run: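 Steps: GPX4 plus compound, 30 min RT; add GR/GSH/NADPH master mix; start with cumene hydroperoxide; read 340/450 nm fluorescence at 0 and 15 min. Finals were 200 nM GPX4, 1 mM GSH, 0.5 mM CHP, 0.5 mM NADPH, 100 nM GR.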

[3] = target: Luciferin 4-monooxygenase (Photinus pyralis) (UniProt P08659); test: Primary firefly luciferase (FLuc) qHTS assay for identification of artifact compounds. (AID 1845220); also: nearly all actives have a fitted effect of over 60% in size
How it was run: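 Enzymatic FLuc inhibition assay: compounds pre-exposed to luciferin/ATP (10 uM each) for 15 min, then purified P. pyralis enzyme at 10 nM added. Read-out: luminescence at 5 min.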

[4] = test system: Nanoluciferase (engineered Oplophorus gracilirostris luciferase); test: Primary Nanoluciferase (NLuc) qHTS assay for identification of artifact compounds. (AID 1845222);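 also: NLuc secreted into diluted conditioned medium of S16 cells; series mostly up to about 54 µM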
How it was run: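 S16 cell supernatant NLuc, 1:55; cpds qHTS; 15 min RT dark; Nano-Glo substrate 1:100, 5 min; luminescence; Hill fit of % inhibition.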

[5] = Primary redox qHTS assay for identification of artifact compounds. (AID 1845223)
How it was run: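 Redox-cycling detection via DTT (250 uM final) oxidation coupled to Amplex Red (25 uM)/HRP (250 mU/mL) in HBSS. 15 min preincubation plus 30 min after DTT, room temperature. Ex/Em 525/598 nm; 4-parameter Hill fit against DMSO and 10 uM DA3003.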

Measured: Potency

Sequence of Phospholipid hydroperoxide glutathione peroxidase GPX4 (Homo sapiens) (P36969 whole entry, looked up): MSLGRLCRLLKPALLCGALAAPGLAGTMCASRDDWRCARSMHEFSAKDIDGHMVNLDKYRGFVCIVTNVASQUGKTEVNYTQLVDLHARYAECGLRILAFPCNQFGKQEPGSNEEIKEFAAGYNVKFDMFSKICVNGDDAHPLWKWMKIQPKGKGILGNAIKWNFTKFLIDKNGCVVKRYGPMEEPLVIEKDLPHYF
Sequence of Glutathione peroxidase 1 (Homo sapiens) (P07203 whole entry, looked up): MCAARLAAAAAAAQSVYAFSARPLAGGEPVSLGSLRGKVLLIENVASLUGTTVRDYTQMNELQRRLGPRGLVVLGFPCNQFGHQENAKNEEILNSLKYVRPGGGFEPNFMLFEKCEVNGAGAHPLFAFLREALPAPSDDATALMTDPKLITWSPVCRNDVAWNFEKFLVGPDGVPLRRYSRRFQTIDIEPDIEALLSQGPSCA

C=C(CO)C(=O)O[C@H]1C[C@@]23O[C@@H]2CC/C(=C/[C@H]2OC(=O)C(=C)[C@H]12)CO[C@H]3O
inactive: all assays above

COC(=O)C1(O)C(OC(C)=O)CCC2C3(CC(c4ccoc4)OC3=O)C(C)=CCC21C(=O)OC (stereo not given)
inactive: all assays above

C=C(C(=O)O)[C@H]1C[C@]2(C)C(=O)CC[C@]23O[C@H]1C[C@@H]3C
inactive: all assays above

CC1=CC2=C(C)C(=O)[C@](C)(O)[C@H](O)C2=CO1
inactive: all assays above

C=C[C@@](C)(CCC=C(C)C)O[C@@H]1O[C@H](CO[C@@H]2OC[C@H](O)[C@H](O)[C@H]2O)[C@@H](O)[C@H](O)[C@H]1O
inactive: all assays above

O=C(C[C@@H]1C(C(=O)O)=CO[C@@H](O[C@@H]2O[C@H](CO)[C@@H](O)[C@H](O)[C@H]2O)/C1=C\CO)OCCc1ccc(O)cc1
inactive: all assays above

CC1(C)C[C@H](O)C[C@@]2(C)[C@H]1[C@H](O)C=C1COC(=O)[C@@]12O
inactive: all assays above

CC(C)=CCc1cc(O[C@@H]2O[C@H](CO[C@@H]3OC[C@](O)(CO)[C@H]3O)[C@@H](O)[C@H](O)[C@H]2O)ccc1O
inactive: all assays above

COc1cc(/C=C/CO[C@@H]2O[C@H](CO)[C@@H](O)[C@H](O)[C@H]2O)cc(OC)c1O[C@@H]1O[C@H](CO)[C@@H](O)[C@H](O)[C@H]1O
inactive: all assays above

COc1cc(/C=C/C(=O)O[C@@H]2C[C@](O)(C(=O)O)C[C@@H](O)[C@H]2O)ccc1O
inactive: all assays above

CC1=COC(OC2OC(CO)C(O)C(O)C2O)C2C(CO)CC(OC(=O)/C=C/c3ccc(O)cc3)C12 (stereo not given)
inactive: all assays above

O=C(O)c1ccnc(-c2cc(C(=O)NCCc3ccccc3)ccn2)c1
inactive: all assays above

C/C=C1\[C@H](O[C@@H]2O[C@H](CO)[C@@H](O)[C@H](O)[C@H]2O)OC=C(C(=O)O)[C@H]1CC(=O)OCCc1ccc(O)cc1
inactive: all assays above

CC1(C)C(=O)CCC2(C)C1C(O)C=C1COC(=O)C12O (stereo not given)
inactive: all assays above

COc1ccccc1N1CCN(CCCCNC(=O)c2ccc(-c3cscn3)cc2)CC1
inactive: all assays above

C[C@H]1CC(=O)C2=C(C1)C(O)C(O)[C@@]1(O)[C@H]2C(=O)c2cccc(O)c2[C@@H]1O (stereo not given in full)
inactive: all assays above

COc1cc2c(cc1OC)N1C(=O)C[C@@]34C=CC[N@+]5([O-])CC[C@H]2[C@H](CC3)[C@@]145
inactive: all assays above

C/C=C/C=C/C(O)=C1/C(=O)[C@]2(C)C3/C(=C(O)/C=C/C=C/C)C(=O)C4(C)C1[C@]1(C)O[C@@]4(O)[C@@]3(C)O[C@@]12O
inactive: all assays above

C=CC(C)(CC/C=C(\C)C(=O)OC)OC1OC(COC(=O)CC(C)(O)CC(=O)O)C(O)C(O)C1O (stereo not given)
inactive: all assays above

O=C(Cc1ccccc1)OC[C@H]1O[C@H](O[C@H]2O[C@H](CO)[C@@H](O)[C@H](O)[C@H]2O)[C@H](O)[C@@H](O)[C@@H]1O
inactive: all assays above

CC(C)CC(=O)NCCn1cc(C(=O)O)c(=O)cc1C(O)c1ccccc1 (stereo not given)
inactive: all assays above

O=[N+]([O-])c1cc(Cl)ccc1S(=O)(=O)N1CCN(Cc2ccccc2)CC1
inactive: all assays above

O=C(O)/C=C/c1ccc2occc2c1O[C@@H]1O[C@H](CO)[C@@H](O)[C@H](O)[C@H]1O
inactive: all assays above

O=C(/C=C/c1ccc(O)cc1)O[C@@H]1C[C@@](O)(C(=O)O)C[C@@H](O)[C@@H]1O
inactive: all assays above

CC12CC(O)C(O)C=C1c1cc(O)cc(O)c1C(=O)O2 (stereo not given)
inactive: all assays above

NC1Nc2ccccc2C1(N)CC1NC(=O)C(Cc2ccccc2)NC(=O)C(Cc2ccccc2)NC1=O (stereo not given)
inactive: all assays above

O=C(Nc1cc(-c2ccccc2)nn1-c1ccccc1F)c1ccc([N+](=O)[O-])cc1
inactive: all assays above

C=CC1(C)C=C2CC[C@H]3[C@@](C)(C(=O)O)CCC[C@]3(C)C2CC1 (stereo not given in full)
inactive: all assays above

O=C(C[C@@H]1C(C(=O)O)=CO[C@@H](O[C@@H]2O[C@H](CO)[C@@H](O)[C@H](O)[C@H]2O)/C1=C\CO)OCCc1ccc(O)c(O)c1
inactive: all assays above

COc1cc(O)c2c(c1Cl)CC(C)OC2=O (stereo not given)
inactive: all assays above

CC1CCC2(C(=O)O)CCC3(C)C(=CCC4C5(C)CCC(O)C(C)(C(=O)O)C5CCC43C)C2C1(C)O (stereo not given)
inactive: all assays above

C=C(C)C1Cc2c(ccc3c2OCC(c2ccc(O)cc2O)C3)O1 (stereo not given)
inactive: all assays above

COc1cc2c(cc1O)C(c1ccc(O)cc1)C(C)C(C)C2 (stereo not given)
inactive: all assays above

O=C(O[C@H]1[C@H](Oc2ccc(O)cc2CO)O[C@H](CO)[C@@H](O)[C@@H]1O)c1ccccc1
inactive: all assays above

Cc1ccc(Nc2nnc(-c3ccc([N+](=O)[O-])cc3)o2)cc1Cl
inactive: all assays above

COc1ccc(/C=C/C(N)=O)cc1OC
inactive: all assays above

COC(=O)c1[nH]c(=O)c2ccccc2c1-c1ccc[nH]1
inactive: all assays above

CC(=O)c1c(C)cccc1O[C@@H]1O[C@H](CO)[C@@H](O)[C@H](O)[C@H]1O
inactive: all assays above

CCCNCCOc1ccc(NC(=O)c2c[nH]c3c2C(=O)CCC3)cc1F
inactive: all assays above

CC(C)C(NC(=O)c1ccc(O)cc1)C(=O)N1CCCC1C(=O)Nc1c(O)cccc1C(=O)O (stereo not given)
inactive: all assays above

CC1CC(=O)[C@]2(O)C(C(=O)OCCc3ccc(O)cc3)=CO[C@@H](O[C@@H]3O[C@H](CO)[C@@H](O)[C@H](O)[C@H]3O)[C@H]12 (stereo not given in full)
inactive: all assays above

COc1ccc(O[C@@H]2O[C@H](CO)[C@@H](O)[C@H](O)[C@H]2O)cc1OC
inactive: all assays above

Cc1c(C)c(NCC(=O)N(C)C2CCN(Cc3ccc(C(N)=O)cc3)CC2)c(C)c(C)c1N
inactive: all assays above

COc1cc(O)cc(O[C@@H]2O[C@H](CO)[C@@H](O[C@@H]3OC[C@](O)(CO)[C@H]3O)[C@H](O)[C@H]2O)c1OC
inactive: all assays above

C/C(CO)=C1/CCC23COC(C2)C(O)(C(=O)O)CCC13 (stereo not given)
inactive: all assays above

COc1cc(CC2COC(c3ccc(OC4OC(CO)C(O)C(O)C4O)c(OC)c3)C2CO)ccc1O (stereo not given)
inactive: all assays above

C[C@]1(OC(=O)/C=C\c2ccc(O)cc2)C[C@@H](O)[C@]2(O)C=CO[C@@H](O[C@@H]3O[C@H](CO)[C@@H](O)[C@H](O)[C@H]3O)C12 (stereo not given in full)
inactive: all assays above

CC1(C)[C@@H]2CC=C(CO[C@@H]3O[C@H](CO[C@@H]4OC[C@H](O)[C@H](O)[C@H]4O)[C@@H](O)[C@H](O)[C@H]3O)[C@H]1C2
inactive: all assays above

COc1cc(C[C@@]2(O)CO[C@@H](c3ccc(O[C@@H]4O[C@H](CO)[C@@H](O)[C@H](O)[C@H]4O)c(OC)c3)[C@H]2CO)ccc1O
inactive: all assays above

CC1=CC(=O)C(=C(C)C)CC2C(C)(O)CCC12O (stereo not given)
inactive: all assays above
